Data as given in the supplement of paper PMC6805474.

tested on: Schistosoma mansoni schistosomula (LE); assay: XTT viability relative to DMSO control; higher = more viable (less active); settings: 72 h; 10 µM
Description: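 XTT/PMS was then added for a further 24 h (72 h total) and A450 was read. % viability = (sample - heat-killed control)/(DMSO control - heat-killed control) x 100, from duplicate wells in two independent experiments.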

| Structure (SMILES) | XTT viability |
| --- | --- |
| Cc1nc(-c2ccccn2)nc(NCCc2ccc(S(C)(=O)=O)cc2)c1Cl | 66.9% |
| CC(=O)NC[C@H]1CN(c2ccc(N3CCSCC3)c(F)c2)C(=O)O1 | 145% |
| COc1cccc(-n2nnnc2S(=O)(=O)Cc2ccccc2)c1 | -7.15% |
| Cc1cc(OCC(=O)NCc2ccccc2)c2cc(Br)ccc2n1 | 111% |
| COc1ccc(N(CCc2cccc(C)n2)C(C)=O)cc1 | 114% |
| Cc1cccc(-c2nc(Nc3ccncn3)c3sccc3n2)n1 | 39.9% |
| CC(C)=CCC/C(C)=C\CNCCNC1C2CC3CC(C2)CC1C3 (stereo not given) | 13.5% |
| Brc1c(-c2ccc3c(c2)OCO3)nc2ncccn12 | 99.9% |
| COc1cc(CN2CCC3(C=Cc4ccccc43)CC2)cc2c1OCO2 | 73.9% |
| CCOc1ccc(-c2nc(CNCCc3ccc(F)cc3)cs2)cc1 | 2.26% |
| CC1CCCN(C(=O)C(C)Nc2cc(Cl)ccc2N2CCOCC2)C1 (stereo not given) | 137% |
| COc1ccc(CN2CCOc3ccc(C(C)(O)CN(C)C)cc3C2)cc1C (stereo not given) | 120% |
| CC(C)(C)OC(=O)N1CCN(c2nccc(-c3ccc(-c4ccc(Cl)cc4)s3)n2)CC1 | 93.7% |
| COc1cc(Br)cc2cc(C(=O)Nc3cccc(C(F)(F)F)c3)c(=O)oc12 | 90.6% |
| CC(C)(C)c1cc(C(=O)Nc2cccnc2)cc(C(=O)Nc2cccnc2)c1 | 79.8% |
| CNc1cc(C)nc(C2CN(C(=O)c3n[nH]c4ccccc34)CCO2)c1 (stereo not given) | 123% |
| CCc1nc2ccccc2n1CC(O)COc1cc(C)ccc1Cl (stereo not given) | 106% |
| COc1cc(C2=NCCN2)cc2cc(-c3ccc(C4=NCCN4)cc3)oc12 | 4.86% |
| CCN(CC)CCCCCCNc1cc(OC)cc2c(C)ccnc12 | 59.3% |
| C[C@@H]1[C@H](O)[C@@H](C)/C=C/C=C/C=C/C=C/C=C/C=C/C=C/[C@H](O[C@@H]2O[C@H](C)[C@@H](O)[C@H](N)[C@@H]2O)C[C@@H]2O[C@](O)(C[C@@H](O)C[C@@H](O)[C@H](O)CC[C@@H](O)C[C@@H](O)CC(=O)O[C@H]1C)C[C@H](O)[C@H]2C(=O)O | 95% |

| Structure (SMILES) | XTT viability |
| --- | --- |
| O=C(Nc1nc(-c2ccccn2)cs1)c1cncn1-c1ccccc1 | 68.7% |
| O=C(Nc1ccc(N2CCNCC2)cc1)c1ccn2ncc(-c3cccc(Cl)c3)c2n1 | 7.7% |
| c1cc(C2=NCCN2)cc(-c2cc(-c3ccc(C4=NCCN4)cc3)no2)c1 | 115% |
| Cc1nn2c(O)c3c(nc2c1-c1ccc(F)cc1)CCCC3 | 113% |
| COc1ccc(OC)c(NCc2ccc3nc(N)nc(N)c3c2Cl)c1 | 109% |
| COc1cc(C2=NCCN2)ccc1-c1cn(-c2cccc(C3=NCCN3)c2)nn1 | 72.8% |
| O=C1Nc2ccc(Br)cc2C12NCCc1c2[nH]c2ccccc12 (stereo not given) | 109% |
| CC1=NN(c2nc3ccccc3s2)C(=O)C1Cc1cccc2ccccc12 (stereo not given) | 61.8% |
| C[C@]1(O)C[C@@H](c2nc(-c3ccc4ccc(-c5ccccc5)nc4c3)c3c(N)nccn32)C1 | 64% |
| C[C@H](C(N)=O)N1CCCC[C@@H]1c1ccc(OCc2cccc(F)c2)cc1 | 88.1% |
| O=C(Nc1ccc2c(c1)B(O)OC2)c1ccccc1C(F)(F)F | 71.1% |
| COc1ccc2nccc(NC(=O)C3CCN(CCc4ccc(Cl)cc4)CC3)c2n1 | 77.2% |
| Cc1ccc(-c2cc(C(=O)Nc3cccnc3)c3cc(Br)ccc3n2)cc1 | 146% |
| O=C(NC1CCN(c2ccnc3ccccc23)C1)c1cccc(C(F)(F)F)c1 (stereo not given) | 103% |
| CC(C)(C)c1ccc(N[C@@H]2CCCC[C@H]2NC(=O)c2ccco2)cc1 | 117% |
| CC(C)n1nc(-c2cc3c(Cl)cccc3[nH]2)c2c(N)ncnc21 | 54.3% |
| O=C(NCc1nnc2n1CCCCC2)c1ccc(-c2ccc(F)cc2)o1 | 97.1% |
| COc1ccc(-c2cc(NC(=O)c3ccc(F)cc3Cl)ccc2OC)cc1 | 89.7% |
| O=C(N[C@H](Cc1ccccc1)C(=O)Nc1ccccc1N1CCOCC1)c1cccs1 | 129% |
| COc1ccc(-c2cncc3ccc(C(=O)NCCCn4ccnc4)nc23)cc1 | 121% |
